Records with an inconclusive call do not appear. Active and inactive are the calls of the source. How the source made its calls, unless noted: active means hit-call score of the fitted dose curve at least 0.9, where 1 is the maximum; inactive means score below 0.9.
What was measured:
[1] = ACEA_ER_80hr: ACEA Biosciences xCELLigence Real-Time Cell Analysis on Estrogen Receptor Agonism for Proliferation (AID 2282667; active means hit-call score of the fitted dose curve at least 0.9, where 1 is the maximum); details: T47D proliferation, impedance (xCELLigence), 80 h
Method in brief: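 Cell-growth kinetics were measured by impedance in T47D cells treated continuously with compound (top 100 uM final, 1:4 steps, 8 points). Activity at 80 h was scored as signal gain over the DMSO baseline.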

[2] = ATG_CRE_CIS: Attagene CIS-FACTORIAL HepG2 Assay for human cAMP Responsive Element (CRE) binding protein 3 (AID 2282926); details: HepG2 CRE cis-reporter, Attagene multiplexed mRNA; actives raise or lower the signal
Method in brief: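 Cells carrying cis-regulated reporter constructs respond through their own endogenous factors. After 24 h treatment, RNA is reverse-transcribed, amplified, labelled and sized by capillary electrophoresis; up- and down-regulation are both scored against vehicle.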

[3] = target: CCAAT/enhancer-binding protein beta (Homo sapiens) (UniProt P17676); assay: ATG_C_EBP_CIS: Attagene CIS-FACTORIAL HepG2 Assay for human CCAAT/Enhancer Binding Protein (C/EBP) beta (AID 2282927); details: HepG2 Attagene cis-factorial transcription factor reporter; actives raise or lower the signal
Method in brief: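 Following a 24 h incubation with test chemical, transfected HepG2 cells yielded RNA whose reporter transcripts were quantified by RT-PCR and fluorescent capillary electrophoresis, with DMSO serving as baseline for bidirectional fitting.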

[4] = ATG_CMV_CIS: Attagene CIS-FACTORIAL HepG2 Assay for human CMV (Internal Marker) (AID 2282928); details: HepG2 CMV promoter reporter, transcription factor profiling; actives raise or lower the signal;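 further: endpoint acts as a background internal control marker rather than a target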
Method in brief: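 Bidirectional fits against DMSO are applied to reporter mRNA, read by RT-PCR with capillary electrophoresis, from HepG2 cells exposed 24 h. The endpoint serves as an internal CMV background marker within the cis-factorial reporter panel.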

[5] = ATG_DR4_LXR_CIS: Attagene CIS-FACTORIAL HepG2 Assay for human Liver X Receptor (LXR), DR4 submotif (AID 2282929); details: HepG2 Attagene DR4 cis-reporter, mRNA transcription; actives raise or lower the signal
Method in brief: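 Total RNA from 24 h-treated, MRTU-transfected HepG2 cells underwent reverse transcription, PCR, fluorescent primer extension and restriction digestion before capillary electrophoresis. Both increases and decreases in reporter signal were fitted against DMSO.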

[6] = target: Aryl hydrocarbon receptor (Homo sapiens) (UniProt P35869); assay: ATG_Ahr_CIS: Attagene CIS-FACTORIAL HepG2 Assay for human Aryl Hydrocarbon Receptor (Ahr) (AID 2282930); details: HepG2 AhR cis-factorial reporter transcription; actives raise or lower the signal
Method in brief: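 Values derive from bidirectional fitting against DMSO negative control. Underlying signal: cis-element reporter mRNA in transiently transfected HepG2, harvested 24 h post-dose and measured by RT-PCR plus capillary electrophoresis.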

[7] = ATG_AP_1_CIS: Attagene CIS-FACTORIAL HepG2 Assay for human Activator Protein 1 (AP-1) (AID 2282931); details: HepG2 Attagene cis-factorial AP-1 reporter mRNA; actives raise or lower the signal
Method in brief: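 HepG2, transient cis-reporter transfection; 24 h; readout RT-PCR/CE fluorescence; DMSO baseline, gain and loss fitted.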

[8] = ATG_AP_2_CIS: Attagene CIS-FACTORIAL HepG2 Assay for human Activator Protein 2 (AP-2) (AID 2282932); details: HepG2 AP-2 cis-reporter, Attagene transcription factor profiling; actives raise or lower the signal
Method in brief: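 Assay in transfected HepG2 with promoter-regulated reporters, 24 h incubation after dosing. Signal is reporter mRNA fluorescence (RT-PCR, capillary electrophoresis), analysed for both increases and decreases relative to DMSO controls.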

[9] = ATG_BRE_CIS: Attagene CIS-FACTORIAL HepG2 Assay for human Bone Morphogenetic Protein (BMP) Response Element (BRE) (AID 2282933); details: HepG2 BMP response element reporter, Attagene transcription factor profiling; actives raise or lower the signal
Method in brief: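 HepG2 cells transiently transfected with multiplexed cis-element reporter units were dosed with chemical for 24 h. Reporter mRNA was measured by RT-PCR with fluorescent labelling, HpaI digestion and capillary electrophoresis; bidirectional fitting relative to DMSO.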

[10] = target: Retinoic acid receptor alpha (Homo sapiens) (UniProt P10276); assay: ATG_DR5_RAR_CIS: Attagene CIS-FACTORIAL HepG2 Assay for human Retinoic Acid Receptor Alpha (RARE), DR5 submotif (AID 2282934); details: HepG2 Attagene cis-factorial RARE DR5 reporter, mRNA; actives raise or lower the signal
Method in brief: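 Endpoint fitted in both directions relative to DMSO as negative control. It reflects DR5 cis-element reporter mRNA induction in transiently transfected HepG2 cells, measured 24 h after dosing through RT-PCR and fluorescent capillary electrophoresis.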

[11] = target: Transcription factor E2F1 (Homo sapiens) (UniProt Q01094); assay: ATG_E2F_CIS: Attagene CIS-FACTORIAL HepG2 Assay for human E2F Transcription Factor 1 (AID 2282935); details: HepG2 Attagene cis-reporter, E2F reporter RNA transcripts; actives raise or lower the signal
Method in brief: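 In this cis-factorial format, endogenous factor activity drives transfected reporters in HepG2; transcripts collected at 24 h are quantified by fluorescence after RT-PCR and capillary separation.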

[12] = ATG_E_Box_CIS: Attagene CIS-FACTORIAL HepG2 Assay for human Enhancer Box (E-box) (AID 2282936); details: HepG2 E-box cis-reporter transcription, actives raise or lower the signal
Method in brief: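 Measured 24 h post-dosing in HepG2 cells transfected with multiple cis-regulated reporter units, signal being reporter mRNA induction detected by fluorescent RT-PCR with capillary electrophoresis; gain or loss fitted against DMSO.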

[13] = ATG_M_61_CIS: Attagene CIS-FACTORIAL HepG2 Assay for M61 Transcription Factor (Internal Marker) (AID 2282937); details: HepG2 Attagene CIS-FACTORIAL M61 internal marker reporter; actives raise or lower the signal
Method in brief: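 Transfect HepG2 with MRTUs; dose 24 h; isolate RNA; reverse-transcribe with DNase I treatment; PCR-amplify, FAM-label and cut with HpaI for 2 h at 37 C; resolve by CE. Bidirectional fitting against DMSO.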

[14] = ATG_EGR_CIS: Attagene CIS-FACTORIAL HepG2 Assay for human Early Growth Response 1 (EGR1) (AID 2282938); details: HepG2 Attagene CIS-FACTORIAL EGR reporter mRNA; actives raise or lower the signal
Method in brief: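 After a 24 h treatment of transiently transfected HepG2 cells, total RNA was reverse-transcribed and reporter sequences PCR-amplified, labelled and run on capillary electrophoresis. Reporters sit under cis-regulatory promoters sensing endogenous factors.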

[15] = ATG_M_19_CIS: Attagene CIS-FACTORIAL HepG2 Assay for M19 Transcription Factor (Internal Marker) (AID 2282939); details: HepG2 Attagene CIS-FACTORIAL M19 internal marker reporter; actives raise or lower the signal
Method in brief: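 HepG2 cells transiently transfected with cis-regulated multiple reporter transcription units were dosed for 24 h; reporter mRNA was quantified by RT-PCR, 6-FAM primer-extension labelling, HpaI digestion and capillary electrophoresis, with bidirectional fitting against DMSO baseline.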

[16] = ATG_ERE_CIS: Attagene CIS-FACTORIAL HepG2 Assay for Estrogen Response Element (ERE) (AID 2282940); details: HepG2 ERE cis-reporter, Attagene RNA transcript; actives raise or lower the signal
Method in brief: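 HepG2 cells transiently transfected with cis-promoter-driven multiplexed reporter transcription units report endogenous TF activity. After 24 h compound exposure, reporter mRNA is quantified by RT-PCR with capillary electrophoresis fluorescence; bidirectional fitting versus DMSO baseline.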

[17] = ATG_Ets_CIS: Attagene CIS-FACTORIAL HepG2 Assay for human Erythroblast Transformation Specific (ETS) (AID 2282941); details: HepG2 ETS cis-reporter transcription, actives raise or lower the signal
Method in brief: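 Endogenous transcription factor activity read as reporter mRNA via RT-PCR and capillary electrophoresis, with gain or loss fitted bidirectionally against DMSO. Human HepG2 liver cells, transiently transfected CIS reporter constructs, 24 h exposure.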

[18] = target: Hepatocyte nuclear factor 3-beta (Homo sapiens) (UniProt Q9Y261); assay: ATG_FoxA2_CIS: Attagene CIS-FACTORIAL HepG2 Assay for human Forkhead box A2 (FOXA2) (AID 2282942); details: HepG2 cis-reporter transcription factor activity, 24 h; actives raise or lower the signal
Method in brief: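 24 h dosing of HepG2 bearing cis-reporter constructs; mRNA readout by RT-PCR/CE fluorescence; bidirectional fit, DMSO baseline.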

[19] = ATG_FoxO_CIS: Attagene CIS-FACTORIAL HepG2 Assay for human Forkhead box O (FoxO) (AID 2282943); details: HepG2 Attagene cis-reporter, FoxO element, mRNA; actives raise or lower the signal
Method in brief: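 Values reflect reporter mRNA induction or loss in HepG2 cells 24 h post-dosing, fitted bidirectionally with DMSO as negative control and baseline. Detection used RT-PCR and fluorescence capillary electrophoresis.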

[20] = ATG_GATA_CIS: Attagene CIS-FACTORIAL HepG2 Assay for human GATA Binding Protein (AID 2282944); details: HepG2 GATA cis-element reporter, Attagene multiplex mRNA; actives raise or lower the signal
Method in brief: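 HepG2 cells transiently transfected with multiplexed cis-element reporter units reflecting endogenous transcription factor activity; reporter mRNA measured after 24 h dosing by RT-PCR, 6-FAM labeling, HpaI digestion and capillary electrophoresis. Bidirectional fitting versus DMSO baseline.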

Measured: AC50

Chain of Retinoic acid receptor alpha (Homo sapiens) (P10276 whole entry, looked up): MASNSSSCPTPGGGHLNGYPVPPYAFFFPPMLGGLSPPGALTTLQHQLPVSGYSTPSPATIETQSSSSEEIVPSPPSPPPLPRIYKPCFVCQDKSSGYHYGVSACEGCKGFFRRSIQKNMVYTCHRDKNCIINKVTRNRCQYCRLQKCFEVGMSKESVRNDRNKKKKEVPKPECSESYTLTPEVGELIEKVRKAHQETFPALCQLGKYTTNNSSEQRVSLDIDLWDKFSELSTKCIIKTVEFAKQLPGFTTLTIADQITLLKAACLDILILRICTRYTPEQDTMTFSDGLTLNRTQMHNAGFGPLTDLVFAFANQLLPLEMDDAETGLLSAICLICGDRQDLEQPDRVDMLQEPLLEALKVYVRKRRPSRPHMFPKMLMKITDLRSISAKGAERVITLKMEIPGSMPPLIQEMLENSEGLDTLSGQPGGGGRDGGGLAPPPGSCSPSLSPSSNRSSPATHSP
Chain of Hepatocyte nuclear factor 3-beta (Homo sapiens) (Q9Y261 whole entry, looked up): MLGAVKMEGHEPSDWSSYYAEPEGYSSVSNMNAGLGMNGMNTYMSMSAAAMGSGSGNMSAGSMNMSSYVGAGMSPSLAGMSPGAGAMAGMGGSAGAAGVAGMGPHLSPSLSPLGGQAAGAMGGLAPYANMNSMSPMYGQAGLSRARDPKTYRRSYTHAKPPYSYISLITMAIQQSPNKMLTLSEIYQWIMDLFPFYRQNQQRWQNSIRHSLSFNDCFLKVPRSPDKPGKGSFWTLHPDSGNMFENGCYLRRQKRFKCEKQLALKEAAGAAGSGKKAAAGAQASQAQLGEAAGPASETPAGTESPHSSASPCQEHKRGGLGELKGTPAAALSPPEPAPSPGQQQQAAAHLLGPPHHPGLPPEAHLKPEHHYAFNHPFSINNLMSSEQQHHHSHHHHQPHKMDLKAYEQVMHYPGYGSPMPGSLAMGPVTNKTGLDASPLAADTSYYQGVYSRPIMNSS
Chain of Transcription factor E2F1 (Homo sapiens) (Q01094 whole entry, looked up): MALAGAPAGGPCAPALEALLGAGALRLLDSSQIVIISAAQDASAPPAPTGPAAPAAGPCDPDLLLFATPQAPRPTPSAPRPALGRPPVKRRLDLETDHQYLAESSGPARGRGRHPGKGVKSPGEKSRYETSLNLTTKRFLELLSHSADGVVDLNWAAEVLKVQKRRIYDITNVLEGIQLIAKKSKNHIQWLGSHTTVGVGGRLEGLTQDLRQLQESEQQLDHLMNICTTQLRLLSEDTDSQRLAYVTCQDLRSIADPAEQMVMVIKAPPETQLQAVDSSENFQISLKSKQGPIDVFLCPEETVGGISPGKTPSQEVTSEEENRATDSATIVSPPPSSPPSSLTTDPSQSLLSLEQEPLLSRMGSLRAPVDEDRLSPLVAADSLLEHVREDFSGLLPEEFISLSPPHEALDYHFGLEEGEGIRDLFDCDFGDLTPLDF
Chain of Aryl hydrocarbon receptor (Homo sapiens) (P35869 whole entry, looked up): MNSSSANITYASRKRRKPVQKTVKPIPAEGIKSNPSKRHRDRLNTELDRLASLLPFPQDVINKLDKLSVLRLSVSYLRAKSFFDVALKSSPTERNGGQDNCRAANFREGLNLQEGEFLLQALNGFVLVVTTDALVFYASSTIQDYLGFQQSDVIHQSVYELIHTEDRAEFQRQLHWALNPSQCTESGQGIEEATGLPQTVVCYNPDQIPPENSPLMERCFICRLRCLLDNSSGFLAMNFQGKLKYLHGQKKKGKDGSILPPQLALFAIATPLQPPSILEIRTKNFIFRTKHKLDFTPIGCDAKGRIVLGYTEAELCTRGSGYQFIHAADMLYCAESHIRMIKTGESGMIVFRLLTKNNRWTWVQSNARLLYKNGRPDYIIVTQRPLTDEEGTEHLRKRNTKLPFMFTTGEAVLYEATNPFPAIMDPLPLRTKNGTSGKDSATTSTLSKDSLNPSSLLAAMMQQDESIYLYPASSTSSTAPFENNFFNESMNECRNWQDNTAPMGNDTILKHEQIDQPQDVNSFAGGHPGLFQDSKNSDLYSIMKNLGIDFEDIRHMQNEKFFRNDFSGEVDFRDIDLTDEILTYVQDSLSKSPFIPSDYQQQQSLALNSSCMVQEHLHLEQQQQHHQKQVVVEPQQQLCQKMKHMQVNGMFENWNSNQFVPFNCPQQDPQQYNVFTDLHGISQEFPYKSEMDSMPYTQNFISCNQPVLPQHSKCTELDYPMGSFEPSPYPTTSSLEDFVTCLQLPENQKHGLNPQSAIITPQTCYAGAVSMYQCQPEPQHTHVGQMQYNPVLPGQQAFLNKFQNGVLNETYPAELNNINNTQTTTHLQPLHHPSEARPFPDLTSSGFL
Chain of CCAAT/enhancer-binding protein beta (Homo sapiens) (P17676 whole entry, looked up): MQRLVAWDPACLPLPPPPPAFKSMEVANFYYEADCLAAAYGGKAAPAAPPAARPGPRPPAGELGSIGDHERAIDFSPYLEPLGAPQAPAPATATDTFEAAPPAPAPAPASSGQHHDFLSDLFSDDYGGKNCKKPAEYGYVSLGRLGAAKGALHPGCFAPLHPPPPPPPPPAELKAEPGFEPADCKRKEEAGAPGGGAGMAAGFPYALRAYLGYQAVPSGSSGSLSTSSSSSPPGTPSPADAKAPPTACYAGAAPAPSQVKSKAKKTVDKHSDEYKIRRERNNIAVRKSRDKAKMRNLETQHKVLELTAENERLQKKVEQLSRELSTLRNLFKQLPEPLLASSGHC

CCCCC(=O)O
inactive: all assays above

CCCCC(C=O)CC (centres undefined)
not listed: [12]
inactive: all other assays above

O=C(Cl)c1ccc(C(=O)Cl)cc1
not listed: [19]
inactive: all other assays above

CCCCOCC(C)O (centres undefined)
active: [1] 129 nM
not listed: [19]
inactive: all other assays above

CCCCC(CC)COC(=O)/C=C/c1ccc(OC)cc1 (centres undefined)
not listed: [19]
inactive: all other assays above

CCOB(OCC)OCC
not listed: [12] | [17]
inactive: all other assays above

O=C1CCCN1C1CCCCC1
not listed: [17] | [20]
inactive: all other assays above

CCOC(=O)c1ccc(C)cc1
not listed: [12] | [17] | [20]
inactive: all other assays above

— PubChem BioAssay (EPA / NIEHS)
